Screens deposited in PubChem BioAssay by National Center for Advancing Translational Sciences (NCATS).
IL2 activator: activates IL-2 in a cell-based reporter assay; 0.065% of 360,000 active; IL-2 activation reporter assay, cell-based qHTS; stimulated with anti-CD3/CD4/CD28 beads; in transgenic mouse T cells; activation, % (series mostly up to about 46 µM); in the data active = activation above about 50%; inconclusive = mostly about 30% to 49%; also: 0% is about no effect
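First, unstimulated transgenic mouse T cells were exposed to compound for 60 min. Next, anti-CD3/anti-CD4-coated beads with anti-CD28 were added. Finally, after 18 h at 37 degrees C, EGFP and DsRed were imaged.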
RXFP1 antagonist: RXFP1 (human) relaxin receptor antagonism; HEK293-RXFP1, relaxin-stimulated cAMP HTRF, 30 min; hits give low values; activity change, negative = inhibition, % at 57.5 µM; 0.59% of 350,000 active;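 active = activity change of -60% or lower, but not beyond a set lower limit; inconclusive = change between -60% and -40%, or beyond the set limit; inactive = change above -40%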; also: % is scaled to controls: 0 for no effect and ±100 for the full control effect
Giardia killer: Giardia lamblia killing | Giardia lamblia trophozoite viability | activity change, % at 7.66 µM, hits read low | 0.15% of 340,000 active | AID 540267; in the data active = activity change below about -80%; inconclusive = between about -30% and that limit;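 also: parasites exposed to compound for two days anaerobically before the ATP read; % is scaled to controls: 0 for no effect and ±100 for the full control effect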
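Trophozoites 100 cells/well + cpd; 48 hrs, 37 deg C, anaerobic. ATPLite 1-Step added, 15-30 min RT, luminescence read (ATP-based viability).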
RXFP1 ag: agonists of human relaxin receptor RXFP1 | Potency, µM (highest dose often 57.5 µM), without a hit: at the top dose activation, most hits filed as activators | HEK293T-RXFP1 cAMP TR-FRET, 30 min; response scale: percent of porcine relaxin response, buffer zero | 0.3% of 370,000 active | Q9HBX9; also: potency is read from the fitted curve at half-maximal effect; % is scaled to controls: 0 for no effect and ±100 for the full control effect; nearly all actives have a fitted effect of over 60% in size
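HEK293T cells stably expressing RXFP1 were pretreated with the PDE4 inhibitor Ro 20174, exposed to compounds for 30 min at 37C, lysed, and cAMP was read by TR-FRET. Data normalized to buffer (basal) and 29 nM porcine relaxin (100%).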
NPSR antag: blocks cAMP signaling of the human neuropeptide S receptor | CHO-NPSR cells, cAMP TR-FRET, antagonist mode | Potency, µM (titrated, usually from 38.3 µM), inactives show at the top dose activity change, negative = inhibition, hits mostly inhibitors | 1% of 220,000 active; also: potency is read from the fitted curve at half-maximal effect; % is scaled to controls: 0 for no effect and ±100 for the full control effect; nearly all actives have a fitted effect of over 50% in size
Target sequence (Q6W5P4 whole entry, looked up): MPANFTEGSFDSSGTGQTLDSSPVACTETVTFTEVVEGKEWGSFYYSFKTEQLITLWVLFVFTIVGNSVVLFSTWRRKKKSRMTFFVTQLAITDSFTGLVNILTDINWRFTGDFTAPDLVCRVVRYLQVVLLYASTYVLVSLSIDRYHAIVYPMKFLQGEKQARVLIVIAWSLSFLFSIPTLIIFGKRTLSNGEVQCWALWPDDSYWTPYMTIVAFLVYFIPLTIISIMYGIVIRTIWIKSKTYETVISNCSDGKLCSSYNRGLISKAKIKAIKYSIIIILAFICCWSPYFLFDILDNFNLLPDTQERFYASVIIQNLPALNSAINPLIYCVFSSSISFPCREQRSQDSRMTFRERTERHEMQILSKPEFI
BRCA1 expr up: activators of BRCA1 expression; MCF7-BRCA1-FFLuc reporter, luminescence, 48 h; response scale: scaled: vehicle 0%, 10 µM genistein 100%; Potency, µM (titrated, usually from 46.1 µM), for the others: at the top dose activation, most hits filed as activators; 1.1% of 380,000 active; AID 624202; also: potency is read from the fitted curve at half-maximal effect; nearly all actives have a fitted effect of over 80% in size
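Activators of BRCA1 expression were detected as increased firefly luciferase luminescence in engineered MCF7 cells after 48 h compound incubation. Signals were scaled to genistein 10 microM as full activation.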
Active calls of the source: *; ? = inconclusive; nt = not tested or not shown; [ ] = another dose, or the depositor's remark. Rows were chosen to be rich in hits. Some 1.9% of all compounds tested hit in one or more screens of this group. Unless noted, calls follow the shape of the dose curve; as a rule, active = well fitted curve in the direction sought with a large enough effect; inconclusive = small, poorly fitted or top-dose-only effect, or another doubt; inactive = no such curve, though single readings can be large; an effect the other way counts as inactive or inconclusive.

SMILES | IL2 activator | RXFP1 antagonist | Giardia killer | RXFP1 ag | NPSR antag | BRCA1 expr up
O=C(O)c1ccc2c(c1)C(=O)N(CCc1ccccc1)C2=O | 1 | 1 | 24 | 2% | nt | -21%
O=C(CNc1ccccc1)N/N=C/c1ccc([N+](=O)[O-])cc1 | -3 | -8 | 3 | -1% | -2% | -15%
CCN(CCn1cccn1)C(=O)c1cc(COc2cc(C)ccc2C)on1 | 0 | 3 | 15 | -1% | nt | 13µM*
CC(C)NC(=O)C1CCC(Cn2c(=O)c3sccc3n(CC(=O)N3CCCC3)c2=O)CC1 (configuration not stated) | nt | -7 | nt | 4% | nt | nt
CC(=O)c1ccc(NC(=O)c2cc(Cl)sc2Cl)cc1 | 0 | -11 | -1 | 1% | -9% | 4µM*
c1ccc(-c2nnc(-c3ccncc3)o2)cc1 | -1 | -26 | 4 | 3% | 1%[46.1 µM] | 11µM*
CN(/N=C/c1ccc2c(c1)OCO2)c1ccccc1 | -1 | -24 | -19 | 0% | 6% | 7.1µM*
CCNc1nc(C#N)nc(NCC)n1 | nt | nt | -14 | nt | nt | 6%
O=[N+]([O-])c1ccccc1S(=O)(=O)NCc1ccccn1 | nt | nt | nt | nt | nt | 20%
O=[N+]([O-])c1ccc(Cl)c2c1C1C=CCC1C(c1ccccn1)N2 (configuration not stated) | 5 | -118* | -4 | -2% | 40% | -15%
CC1(C)OC(=O)Nc2ccc(Br)cc21 | nt | 10 | nt | nt | nt | nt
COc1ccc(C=NNc2nc3ccccc3s2)cc1 | 0 | -3 | ? | nt | nt | ?
CCOC(=O)c1ccc(NC(=O)C(CC)Sc2nncn3c2cc2oc(C)cc23)cc1 (configuration not stated) | nt | -79* | nt | 14% | nt | nt
NC(=O)C1CCN(Cc2ccc(OCc3ccccc3)cc2)CC1 | 0 | 3 | -1 | -4% | nt | 11µM*
O=C(Nc1ccc2c(c1)COC2=O)c1ccc(Cl)c(Cl)c1 | -4 | 11 | -19 | 5% | nt | 14µM*
Brc1ccc(NC2=Nc3ccccc3CC2)cc1 | 2 | 0 | -7 | 1% | -2%[46.1 µM] | 8.9µM*
CCCCCc1cc(=O)oc2c(C(CCN3CCCC(C)C3)c3ccc(N(C)C)cc3)c(OC)cc(OC)c12 (configuration not stated) | -1 | nt | ? | 4% | ? | -19%
Cc1ccc(C(=O)NC2CCCCCCC2)cc1S(=O)(=O)N1CCOCC1 | 0 | -10 | 9 | 0% | nt | 10µM*
O=C(NNC(=O)c1cccs1)c1ccc(Br)cc1 | 0 | -10 | -9 | -2% | nt | 13µM*
COc1cccc(C(=O)Nc2ccc3nc(SCC(=O)N4CCOCC4)sc3c2)c1 | nt | -96* | nt | -1% | nt | nt
Fc1ccc(Cc2nnc(-c3cccs3)o2)cc1 | -2 | -2 | 15 | 0% | -2%[46.1 µM] | 10µM*
CCOC(=O)C1CCCN(C(=O)Cn2ncn3c(cc4sc(CC)cc43)c2=O)C1 (configuration not stated) | nt | -17 | nt | 3% | nt | nt
Cc1ccc(/C=N/Nc2ccccn2)s1 | -4 | -10 | -14 | -4% | nt | 11µM*
Cc1cc(C)nc(SCC(=O)NC2CCCCC2C)n1 (configuration not stated) | 1 | -61* | -21 | 0% | nt | -6%
COc1ccccc1C(=O)COC(=O)c1ccc(N(C)C)cc1 | -3 | -13 | -18 | 2% | -17% | 4µM*
SMILES | IL2 activator | RXFP1 antagonist | Giardia killer | RXFP1 ag | NPSR antag | BRCA1 expr up
Cc1cccc2nc(CSc3nc4ccccc4[nH]3)cn12 | -3 | 12 | -5 | 3% | 10% | ?
CCc1cc2c(CN(C)Cc3ccccc3F)cc(=O)oc2cc1O | 1 | -9 | -11 | 5% | nt | -62%
CC1Cc2nc(SCC(=O)Nc3ccc4c(c3)OCCO4)n(C)c(=O)c2S1 (configuration not stated) | 0 | 11 | -2 | 0% | -12%[46.1 µM] | -3%
Cc1nc(-c2cc(-c3nc(-c4ccc(C(F)(F)F)cc4)no3)no2)cs1 | 0 | -20 | 0 | 2% | 0% | -2%
COc1ccccc1-c1cc(C(F)(F)F)nc(S(C)(=O)=O)n1 | -3 | -7 | 2 | 1% | 7.9µM* | -109%
COC(=O)c1c(-c2cccnc2)csc1NC(=O)c1ccc2c(c1)OCO2 | 0 | -14 | -6 | ? | nt | 2.2µM*
CCC(C(=O)N1CCN(c2ccccc2)CC1)n1c(C)c2cnn(-c3ccccc3)c(=O)c2c1C (configuration not stated) | nt | nt | nt | 0% | nt | 0%
COc1ccc(C(=O)COC(=O)c2cc(=O)[nH]c3ccccc23)c(OC)c1 | -1 | -8 | -8 | 5% | nt | 13µM*
N#C[C@H]1C[C@H]2C[C@@H]2N1C(=O)[C@@H](N)C12CC3CC(CC(O)(C3)C1)C2 | nt | 10 | nt | nt | nt | nt
CCN(/C=N/c1sc2c(c1C#N)CCCCC2)CC | 0 | 1 | -10 | 4% | ? | 6.3µM*
Cc1ccc(C(=O)NCCSC(C)(C)C)cc1[N+](=O)[O-] | -2 | 5 | 8 | -1% | -2% | 11µM*
Cc1cccc(-c2nnc(C3CCN(S(=O)(=O)c4cccc(Cl)c4)CC3)o2)c1 | nt | -9 | nt | 4% | nt | nt
O=C1CN(C(=O)c2ccc(Cl)cc2Cl)C(c2ccc(F)cc2)c2cc(F)ccc2N1 (configuration not stated) | nt | -31 | nt | -1% | nt | nt
O=C(COC(=O)c1c(F)cccc1Cl)NC1CCCCC1 | 0 | 8 | 4 | 1% | nt | 11µM*
Cc1cc(O)c(CN2CCN(c3ccc(F)cc3)CC2)c2oc(=O)cc(C)c12 | nt | -10 | nt | 25µM* | nt | nt
Cc1ccc(C(=O)N/C(=C\c2ccc(-c3ccc(Br)cc3)o2)C(=O)NCCCN(C)C)cc1 | -1 | -61* | 3 | 2% | -42% | -97%
COc1ccc(C2=NC(C)(C)N(CC(=O)Nc3cccc(C)c3)C2=O)cc1 | nt | -17 | nt | 2% | nt | nt
O=C(Cn1cnc2ccccc2c1=O)c1ccc(Cl)cc1 | 3 | -6 | 3 | 1% | 5% | 8.9µM*
O=C(Nc1ccc2c(c1)OCO2)c1cnn2c(C(F)(F)F)cc(-c3ccco3)nc12 | -2 | -4 | 3 | 0% | -16%[46.1 µM] | -12%
CCc1cc(C(=O)OC)c(NC(=O)c2ccoc2C)s1 | -2 | -17 | -14 | 6% | nt | -29%
OC(c1nc2ccccc2[nH]1)C(O)c1nc2ccccc2[nH]1 (configuration not stated) | 2 | -8 | 9 | 0% | nt | -14%
Cc1ccc(C(=O)NN=CC(=O)c2ccccc2)c(C)c1 | 1 | 1 | 16 | nt | nt | ?
Cc1noc(C)c1-c1ccc2ncnc(NCc3cccc(-c4ccccc4)c3)c2c1 | nt | nt | nt | 2% | nt | nt
O=C(Cc1ccccc1)N/N=C/c1ccc2c(c1)OCO2 | 0 | 3 | -21 | 1% | 6% | 1.3µM*
COc1ccc2c(c1OC)C(=O)N1c3ccccc3C(=O)N(Cc3ccco3)C21 (configuration not stated) | nt | nt | 5 | nt | nt | 1%
